According to ChEMBL document CHEMBL1157539, “Thousands of chemical starting points for antimalarial lead identification” (Nature, 2010):

Tests used:
Assay type in all cases: functional
[1] = test system: Plasmodium falciparum; assay: GSK_TCMDC: Inhibition of Plasmodium falciparum 3D7 in whole red blood cells, using parasite LDH activity as an index of growth. Test compounds present at 2uM
[2] = test system: Plasmodium falciparum; assay: GSK_TCMDC: Inhibition of Plasmodium falciparum Dd2 in whole red blood cells, using parasite LDH activity as an index of growth. Test compounds present at 2uM
[3] = test system: HepG2; assay: GSK_TCMDC: Percent inhibition of human HepG2 cell line. Test compounds present at 10uM.

Structure (SMILES)	Inhibition [1] [%]	Inhibition [2] [%]	Inhibition [3] [%]
O=C(Nc1ccc2c(c1)CCN2C1CCN(Cc2cccc3cc[nH]c23)C1)c1ccco1 (configuration not stated)	88	86	0
COc1ccccc1CN1CCC(NC(=O)c2ccc(-c3ccc(N(C)C)cc3)s2)CC1.O=C(O)C(F)(F)F	90	38	29
CC[C@@]1(O)C(=O)OCc2c1cc1n(c2=O)Cc2c-1nc1cc3c(cc1c2CN1CCN(C)CC1)OCCO3.Cl	98	97	79
N#Cc1ccccc1S(=O)(=O)N1CCCC(CNC(=O)[C@H](CC2CCCCC2)NC(=O)c2cc3ccccc3s2)C1 (some centres not stated)	97	92	9
COc1ccc(NC(=O)CSc2nc(-c3ccccc3Cl)ns2)cc1	96	75	11
N=C(N)NN=CC(=O)Nc1ccc(Cl)c(Cl)c1	97	0	0
Cc1cc(N[C@@H](Cc2ccccc2)C(=O)NCc2cccs2)nc(NCCc2ccccn2)n1.O=C(O)C(F)(F)F	93	49	0
COc1ccc(-c2cccc(NC(=O)c3ccc(C#N)cc3)c2)cc1CN(C)CCN(C)C.O=C(O)C(F)(F)F	90	18	14
Cc1ccc(F)c(CN2CCC(N3CC(c4ccccc4)(c4ccccc4)OC3=O)CC2)c1Cl	95	89	11
CC(C)CCNCc1c(O)ccc2ccccc12	95	51	9
COc1ccc(-c2nc(-c3ccc([N+](=O)[O-])cc3)no2)cc1OC	96	0	14
COC(=O)c1cccc(CNCc2cccc(-c3ccc(-c4nc5ccccc5[nH]4)cc3)c2)c1.O=C(O)C(F)(F)F	99	51	0
Cc1cccc(CNc2nc(C)cc(NCCC(=O)NCCOc3ccccc3)n2)c1.O=C(O)C(F)(F)F	98	14	18
O=S(=O)(c1c(Cl)cccc1Cl)N1CCCCC(c2ccc(C(F)(F)F)cc2)=N1	99	98	11
C[C@H](NC(=O)c1cc(-c2ccc(C(C)(C)C)cc2)no1)C(=O)O.C[C@H](NC(=O)c1conc1-c1ccc(C(C)(C)C)cc1)C(=O)O	91	97	31
C=CCOC(=O)N1CCC(CNCc2cccc(-c3ccc(-c4nc5ccccc5[nH]4)s3)c2)C1.O=C(O)C(F)(F)F (configuration not stated)	99	63	9
CCNc1cc(C(=O)N[C@@H](Cc2ccccc2)[C@H](O)CNC23CCC(CC2)CC3)cc(N2CCCCS2(=O)=O)c1.Cl	99	98	10
CN1CCCc2ccc(NC(=O)Nc3ccc(-c4ccccc4)cc3)cc2C1	97	47	23
Cl.Nc1nc(N)c2c(ccc3nn(Cc4cccnc4)cc32)n1	96	0	41
Br.CCn1c2c(c(=N)c3ccccc31)CCC2	83	61	11

Structure (SMILES)	Inhibition [1] [%]	Inhibition [2] [%]	Inhibition [3] [%]
CC(C)[C@@H](C(=O)NCc1cccc(C(F)(F)F)c1)N1C(=O)CCC1C(=O)Nc1ccc([N+](=O)[O-])cc1 (some centres not stated)	94	2	0
CN(C)CCOc1ccc(-c2cc(-c3ccc(Cl)c(O)c3)c(-c3ccncc3)o2)cc1.Cl	100	99	39
CN1N=C2c3ccccc3CCC2C1c1ccc(C#N)cc1 (configuration not stated)	95	85	0
CC(C)c1cn2c3c(cc(C(=O)N[C@@H](Cc4ccccc4)[C@H](O)CNC4CCCCC4)cc13)N(C)S(=O)(=O)CC2.O=CO	98	99	9
Cc1cc2nc(-c3ccc(C(=O)NCc4cccc(C(F)(F)F)c4)cc3)[nH]c2cc1C	98	34	4
Cc1cc(N[C@@H](Cc2ccccc2)C(=O)NCCOc2ccccc2)nc(Nc2ccccc2)n1.O=C(O)C(F)(F)F	100	63	2
COc1cc(OC)c(NC(=O)C2c3ccccc3C(=O)N(C)C2c2cccs2)cc1Cl (configuration not stated)	99	52	4
O=C(Nc1ccc(Cl)cc1Cl)N[C@H]1CCN(CCCCCNC(=O)C2CC2c2ccc(Cl)c(Cl)c2)C1 (some centres not stated)	94	0	37
Nc1cccc(CNCc2cccc(-c3ccc(-c4nc5cc(C(F)(F)F)ccc5[nH]4)cc3)c2)c1.O=C(O)C(F)(F)F	100	98	6
COc1ccc(CCN(C)CCCCNC(=O)c2ccc(NC(=O)c3ccc(Cl)cc3)cc2)c(OC)c1	87	0	12
CCc1cc(CNC2CCN(CCc3c(F)cnc4ccc(OC)nc34)CC2)cc2c1OCCO2.Cl	100	94	46
Cc1cc(C2CCN(CCCCNC(=O)c3ccc(-c4ccc(C(F)(F)F)cc4)cc3)CC2)c(C)cc1OCC(N)=O	91	44	34
O=C(Nc1ccc(Cn2ncc(N3CCCNCC3)c(Cl)c2=O)cc1)Nc1ccc(OCc2ccccc2)cc1.O=C(O)C(F)(F)F	90	32	15
CNc1nc(N/N=C/c2cc([N+](=O)[O-])c(Cl)cc2Cl)nc(Nc2cccc(C(F)(F)F)c2)n1	100	97	13
Cc1[nH]c(C)c(-c2ccc(OCc3cc(F)cc(F)c3)nc2)c(=O)c1Br	98	97	37
CCc1cn2c3c(cc(C(=O)N[C@@H](Cc4cccc(F)c4)[C@H](O)CNC4CCOCC4)cc13)N(C)S(=O)(=O)CC2.O=CO	97	97	0
CCCC(=O)c1cnc2cc(O)ccc2c1Nc1ccccc1C	99	93	14
O=C(Nc1ccc2c(c1)CCC2)c1nc(N2CCN(c3ccncc3)CC2)ccc1Cl.O=C(O)C(F)(F)F	100	97	55
CCC[C@@H]([C@@H](CC1CCCCC1)C(=O)NC(C(=O)Nc1nccs1)C(CC)c1ccccc1)N(O)C=O (some centres not stated)	89	19	50
Cc1ccc(NC(=O)c2ccc(CN3CCCN(Cc4cccc(O)c4)CC3)cc2)cc1F.O=C(O)C(F)(F)F	97	31	48

Structure (SMILES)	Inhibition [1] [%]	Inhibition [2] [%]	Inhibition [3] [%]
OCc1ccc(-c2cncc(Nc3ccc(F)c(Cl)c3)c2)cc1	92	99	2
CCc1sc(-c2cc(Cl)ccc2OC)nc1C(=O)NCCN1CCCCC1.O=C(O)C(F)(F)F	100	28	3
CNC(=O)NC1CCN(Cc2c(-c3cccs3)nc3ccccc3c2C(=O)N[C@@H](C)C2CCCCC2)CC1	99	97	5
COc1ccc(NC(=O)c2c(NC(=O)c3cccs3)sc3c2CCCC3)cc1	97	4	4
COc1ccc(Nc2nc(NCc3cccnc3)cc(-c3ccc(OC)cc3)n2)cc1	89	16	0
N#Cc1cccc(NC(=O)Nc2cccc(-c3ccc(-c4nc5cc(C(F)(F)F)ccc5[nH]4)cc3)c2)c1	100	99	54
O=C(O)C(F)(F)F.O=C1CCCN1CCCNCc1ccc(-c2ccc(-c3nc4cc(C(F)(F)F)ccc4[nH]3)cc2)cc1	100	98	10
CC(C)(C)c1ccc(CN2CCC(CNC(=O)c3cc(-c4cccc(F)c4)cs3)C2)cc1.O=C(O)C(F)(F)F (configuration not stated)	100	55	32
O=C(NCCCCCN1CCC(c2c[nH]c3ccccc23)CC1)Nc1ccc(Cl)c(Cl)c1	92	0	42
Cc1cc(N2CC=CCC2)nc(NC(=N)Nc2ccc(Br)cc2)n1	98	41	10
CC(C)=CCN1CCC(C(=O)Nc2ccc(-c3nc4ccccc4[nH]3)cc2)CC1	95	0	0
O=C(O)C(F)(F)F.O=S(=O)(NCCN1CCCC1)c1cccc(-c2cccc(CNCc3ccccc3)c2)c1	97	73	32
COc1ccc(CN2CCCN(Cc3cccc(C(=O)Nc4ccc(C)c(F)c4)c3)CC2)cc1.O=C(O)C(F)(F)F	83	10	49
Cc1ccc(C)c(NC(=O)Nc2ccc(C)c(-c3ccc(C(=O)Nc4ccncc4)cc3)c2)c1	98	59	46
c1ccc2[nH]c(Nc3ccc(Nc4nc5ccccc5[nH]4)cc3)nc2c1	98	27	0
CN(C(=O)C1(c2ccc(Cl)cc2)CC1)C1CCN(CCCCCNC(=O)/C=C/c2ccc(Cl)c(Cl)c2)CC1	88	0	91
CCCNCc1ccc(-c2ccc(CN(Cc3cccs3)C(=O)C3CCN(C)CC3)cc2)nc1.O=C(O)C(F)(F)F	99	35	10
CCNc1cc(C(=O)N[C@@H](Cc2ccccc2)[C@H](O)CNC(C)(C)Cc2cccc(Cl)c2)cc(N2CCCCS2(=O)=O)c1.Cl	97	74	17
O=C(/C=C/c1ccc(Cl)c(Cl)c1)NCCCCN1CCCN(C(=O)Nc2ccc(F)c(Cl)c2)CC1	87	2	69
